Inconclusive results are not listed. A number with no mark means an inactive call. Active and inactive are the calls of the source. Calls follow the shape of the dose curve; as a rule, active = well fitted activation curve with a large enough effect in the signal ratio, with a control signal flat; inconclusive = small, poorly fitted or top-dose-only effect, or a change in a side signal; inactive = flat fitted curve, though single readings scatter; the % refers to the signal ratio.
The compounds below were run against Thyrotropin receptor (Homo sapiens) (UniProt P16473) (assay: Secondary Concentration-Response Assay for Agonists of the Thyroid Stimulating Hormone Receptor: HTRF Activity Detection). Conditions: HEK293-TSHR cells, cAMP HTRF ratio, 30 min; series mostly up to 91.7 µM; activation: at the top concentration.
Sequence of Thyrotropin receptor (Homo sapiens) (P16473 whole entry, looked up): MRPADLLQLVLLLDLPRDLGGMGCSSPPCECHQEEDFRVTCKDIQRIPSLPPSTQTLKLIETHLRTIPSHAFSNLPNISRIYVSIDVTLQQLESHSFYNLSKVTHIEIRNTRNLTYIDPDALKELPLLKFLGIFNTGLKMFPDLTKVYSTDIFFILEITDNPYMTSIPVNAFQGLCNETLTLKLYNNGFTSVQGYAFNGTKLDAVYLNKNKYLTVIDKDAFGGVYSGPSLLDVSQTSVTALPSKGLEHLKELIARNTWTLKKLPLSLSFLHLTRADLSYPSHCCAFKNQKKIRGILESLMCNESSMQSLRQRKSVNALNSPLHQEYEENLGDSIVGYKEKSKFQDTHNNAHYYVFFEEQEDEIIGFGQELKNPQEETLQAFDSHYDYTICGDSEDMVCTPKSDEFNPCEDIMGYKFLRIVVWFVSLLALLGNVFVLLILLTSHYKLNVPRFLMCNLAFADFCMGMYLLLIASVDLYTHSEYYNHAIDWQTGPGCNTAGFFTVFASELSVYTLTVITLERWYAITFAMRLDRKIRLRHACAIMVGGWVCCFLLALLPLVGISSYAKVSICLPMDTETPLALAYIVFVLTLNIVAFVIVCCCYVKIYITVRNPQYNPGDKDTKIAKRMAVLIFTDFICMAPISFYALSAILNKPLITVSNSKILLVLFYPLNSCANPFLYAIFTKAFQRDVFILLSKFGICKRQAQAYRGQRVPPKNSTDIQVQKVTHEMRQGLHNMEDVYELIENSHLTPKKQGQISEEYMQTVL
Outline: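 cAMP accumulation was detected by antibody-based HTRF, excitation 330 nm, emissions 615 and 660 nm. Compounds acted for 30 min at room temperature on stably TSHR-transfected HEK 293 cells, with phosphodiesterase inhibitor RO 20-1724 (100 uM) in the medium.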
For activation in this document: % of control where 0% means no effect.
Potency is read from the fitted curve at half-maximal effect.

Compound	Potency	activation
COc1ccc(C(=O)N(Cc2ccccc2)Cc2ccc(OC)c(COc3ccc(NC(C)=O)cc3)c2)cc1	12.6 µM (active)	
O=C1c2ccccc2NC(c2c(Cl)cccc2Cl)N1Cc1ccccc1 (stereo not given)		1.83%
O=c1c2c(-c3ccccc3)csc2ncn1/N=C/c1cn(-c2ccccc2)nc1-c1cccs1		0.928%
O=C1c2ccccc2NC(c2ccccc2Br)N1CCCN1CCOCC1 (stereo not given)		0.626%
COc1ccc(/C=N/NC(=O)c2ccn[nH]2)cc1COc1ccc(F)cc1		2.29%
COc1cccc(CN2C(=O)CN(C3CCCCC3)C(=O)C2c2ccc(F)cc2)c1 (stereo not given)		0.406% [at 0.00035 µM]
COc1ccc(/C=N/O)cc1COc1ccc(NC(C)=O)cc1		0.871%
COc1ccc(C2Nc3ccccc3C(=O)N2Cc2ccccc2)cc1COc1ccc(C#N)cc1 (stereo not given)		11.2%
CCC(=O)Nc1ccc(OCc2cc(C3Nc4ccccc4C(=O)N3Cc3ccccc3)ccc2OC)cc1 (stereo not given)		28%
Cc1ccc(S(=O)(=O)N2CCC(C(=O)NCCCN3CCCCCC3)CC2)cc1		0.566% [at 0.00035 µM]
COc1ccc(C2Nc3ccccc3C(=O)N2Cc2ccccc2)cc1COc1ccccc1F (stereo not given)		1.32%
CC1=CCC2C(=O)N(c3ccc(Br)cc3C)C(=O)C2C1 (stereo not given)		0.113% [at 0.00035 µM]
COc1ccc2c(c1OC)C(=O)N1c3ccccc3C(=O)N(c3ccc(F)cc3)C21 (stereo not given)		0.277%
CS(=O)(=O)N1CCN(C(=O)c2cc(-c3cccs3)nc3ccccc23)CC1		0.0393% [at 0.00035 µM]
O=c1c2ccccc2nc(-c2ccccc2O)n1Cc1ccccc1		4.17%
COc1cc(OC)cc(C(=O)N2c3ccc(F)cc3CCC2C)c1 (stereo not given)		-0.327% [at 0.00035 µM]
CCOc1ccc(S(=O)(=O)NCc2ccccc2Cl)cc1C(N)=O		1.35%
COc1cc(C2Nc3ccccc3C(=O)N2c2ccccc2)ccc1O (stereo not given)		1.29%

Compound	Potency	activation
COc1ccc(C2Nc3ccccc3C(=O)N2Cc2ccco2)cc1COc1ccc(F)cc1 (stereo not given)		0.829%
COc1cc(C2Nc3ccccc3C(=O)N2Cc2ccco2)cc(OC)c1OC (stereo not given)		2.24%
COc1ccc(C2Nc3ccccc3C(=O)N2Cc2ccccc2)cc1COc1ccc(C)cc1 (stereo not given)		18.2%
Brc1ccc(Oc2nnnn2-c2ccccc2)cc1		-1.07% [at 0.00035 µM]
COc1ccc(-c2nc3ccccc3c(=O)n2Cc2ccccc2)cc1OCc1ccc(NC(C)=O)cc1		2.33%
COc1cc(C2Nc3ccccc3C(=O)N2Cc2ccccc2)ccc1OCc1ccccc1 (stereo not given)		1.28%
COC(=O)C1=C(C)OC(N)=C(C#N)C1C1CCCCC1 (stereo not given)		-0.764% [at 0.00035 µM]
Cc1cc(-n2c(C)cc(C(=O)CSc3nnnn3-c3ccc(Cl)cc3)c2C)no1		1.18% [at 0.00035 µM]
CC1CCN(S(=O)(=O)c2cccc(C(=O)Nc3ccccn3)c2)CC1		0.1% [at 0.00035 µM]
COc1ccc(C2Nc3ccccc3C(=O)N2Cc2ccco2)cc1COc1ccc(N)cc1 (stereo not given)		30.9%
O=C(CN(Cc1ccccc1Cl)C(=O)Cn1nnc(-c2cccs2)n1)NCC1CCCO1 (stereo not given)		0.671% [at 0.00035 µM]
COc1cccc(OCc2cc(C3Nc4ccccc4C(=O)N3c3ccccc3)ccc2OC)c1 (stereo not given)		1.73%
Cc1ccc(N(CC(=O)NCc2ccco2)S(=O)(=O)c2ccccc2)cc1		0.48% [at 0.00035 µM]
COc1ccc(C2Nc3ccccc3C(=O)N2c2ccc(C)cc2)cc1COc1ccccn1 (stereo not given)		2%
COc1ccc(-c2nc3ccccc3c(=O)n2Cc2ccco2)cc1COc1ccc(NC(C)=O)cc1	17.8 µM (active)	
CCOC(=O)c1ccccc1OCc1cc(C2Nc3ccccc3C(=O)N2c2cccc3ccccc23)ccc1OC (stereo not given)		0.946%
COc1ccc(C2Nc3ccc(Cl)cc3C(=O)N2Cc2ccccc2)cc1COc1ccc(NC(C)=O)cc1 (stereo not given)	14.1 µM (active)	
